High-throughput results: PubChem, Broad Institute
Compounds with a hit are over-represented: about 1.3% of the library has one in this group of screens.
HIF activator: HIF pathway transcriptional activators, primary screen, cell-based, U2OS HRE-luciferase, luminescence. U2OS HRE-luciferase reporter; normalized: DMSO 0%, desferrioxamine 100%. activation, % at 7.5 µM (by protocol). actives 0.32% (n = 300,000). AID 1910, 2009;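 active means mean activation of at least 10% of the iron chelator positive control signal, with at least half of replicates also reaching 10%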
AI-2 QS modul: Vibrio harveyi AI-2 quorum sensing modulators, primary screen, JMH597 strain, luminescence/OD600 ratio. Vibrio harveyi JMH597 AI-2 luminescence/OD600 ratio, 9 h; active compounds read low; strain lacks LuxN and CqsS sensors; 0 = neutral-control median. activity change, % at 7.5 µM. actives 0.4% (n = 300,000). AID 2094, 2009; in the data active means activity change below about -75%, passing the limit was not always enough;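 further: luminescence divided by OD600 gain over 9 h not by final OD600 alone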
Statin myotox sup: suppressors of statin myotoxicity in C2C12 myotubes, primary screen, cell-based, single point, plate reader. C2C12 myotubes + simvastatin, ATP luminescence, 48 h; scaled: DMSO 0, geranylgeraniol control 100. rescue of ATP level, % at 7.49 µM. actives 0.78% (n = 330,000);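 active means mean ATP rescue above about 67%, or every replicate alone reaching that limit, limit read from the data, passing the limit was not always enough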;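 further: myotubes were challenged with 10 µM simvastatin during compound exposure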
PGC1a acetyl inh: inhibitors of PGC1a acetylation signal, primary screen, cell-based, U2OS, AlphaScreen, inhibitor mode. AlphaScreen anti-acetyl-lysine; with virally co-expressed GCN5 acetyltransferase. inhibition, % at 15.6 µM. actives 0.17% (n = 350,000);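 active means every replicate shows inhibition of at least 40%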
Rce1 inh: yeast Rce1p protease inhibitors, primary screen, biochemical, fluorescence, cell-free homogeneous; CAAX prenyl protease 2 (Saccharomyces cerevisiae (strain ATCC 204508 / S288c)), Q03530; yeast membranes, quenched prenylated peptide cleavage fluorescence; calls only; actives 0.27% (n = 290,000); AID 2563, 2010;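 active means fall in fluorescence gain of 50% or more versus controls, with final raw signal at or below 3038400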
Target sequence (Q03530 whole entry, looked up): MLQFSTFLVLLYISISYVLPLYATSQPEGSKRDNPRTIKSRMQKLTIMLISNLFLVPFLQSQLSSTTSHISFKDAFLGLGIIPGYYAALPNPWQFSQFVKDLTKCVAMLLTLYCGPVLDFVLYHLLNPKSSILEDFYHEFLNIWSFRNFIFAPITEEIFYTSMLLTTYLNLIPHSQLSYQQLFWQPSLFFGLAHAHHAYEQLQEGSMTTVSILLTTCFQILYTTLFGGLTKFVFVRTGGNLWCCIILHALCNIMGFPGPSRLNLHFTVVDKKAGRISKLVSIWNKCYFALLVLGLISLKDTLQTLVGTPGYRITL
A number is an active result; - = inactive; . = not tested or not shown; + = active, no number.

SMILES	HIF activator	AI-2 QS modul	Statin myotox sup	PGC1a acetyl inh	Rce1 inh
Cc1nc(SCc2c(F)cccc2Cl)n[nH]1	-	-	-	-	-
O=C(c1cccnc1)N1CCCCN2[C@H](CO)[C@H](c3ccc(C#Cc4ccccc4)cc3)[C@H]2C1	.	.	.	-	.
C/C(=N\OC(=O)NC(C)C)c1sc(-c2ccc(Cl)cc2)nc1C	-	-	71	-	-
CC(=O)[C@]12O[C@@]3(COC[C@H](c4ccccc4)N3C1=O)[C@H]1C(=O)N(c3ccccc3)C(=O)[C@H]12	.	.	.	-	.
C[C@H]1CN([C@@H](C)CO)S(=O)(=O)c2ccc(C#CC3CC3)cc2O[C@@H]1CN(C)C(=O)Nc1cc(F)ccc1F	.	.	-	-	.
O=C(OCCN1C(=O)c2cccc3c(N4CCOCC4)ccc(c23)C1=O)c1ccc(Cl)cc1	12	-	.	.	-
CO[C@H]1C=CO[C@@]2(C)Oc3c(C)c(O)c4c(O)c(c5c(nc6cc(C)ccn65)c4c3C2=O)NC(=O)C(C)=CC=C[C@H](C)[C@H](O)[C@@H](C)[C@@H](O)[C@@H](C)[C@H](OC(C)=O)[C@@H]1C	-	-218.8	.	.	-
CCOC(=O)c1nnn2c1nc(N1CCOCC1)c1ccccc12	-	-	.	-	+
CCOc1cccc(C=NNc2ccc(S(=O)(=O)Nc3ccccc3C(=O)O)cc2[N+](=O)[O-])c1O	.	.	109	-	.
O=C(N1CCCCCC1)N1CCN(S(=O)(=O)N2CCCCC2)CC1	-	-	101	-	-
Cc1ccc(CSc2nc3ccncc3[nH]2)cc1	-	-77	-	-	-
O=C(NCCCN1CCN(c2ccccc2F)CC1)C1CC(=O)N(C2CCCC2)C1 (configuration not stated)	-	-	125	-	-
COc1ccc(NC(=O)c2cccs2)cn1	19	-	.	.	-
c1ccc2c(c1)CNC1(CCCCC1)C2	-	-	107	-	-
C[C@@H]1CN([C@H](C)CO)C(=O)Cc2cc(NC(=O)C3CCCCC3)ccc2O[C@H]1CN(C)Cc1ccc(C(=O)O)cc1	.	.	-	-	.
O=C(NC(=S)Nc1ccccc1)c1ccc(Br)o1	-	-	-	-	-
Cc1noc(C)c1NC(=O)N[C@@H]1CC[C@@H](CC(=O)N2CCCCC2)O[C@@H]1CO	.	.	-	-	.
CCCCOc1ccc(-c2cc(C(F)(F)F)c(C#N)c(SCC(=O)O)n2)cc1	-	-	.	-	+
CCCC(=O)N(Cc1cc2ccccc2[nH]c1=O)c1ccccc1OC	-	-	-	-	-
C[C@@H]1CN([C@H](C)CO)C(=O)c2cc(-c3ccccc3F)cnc2O[C@@H]1CN(C)C(=O)C1CC1	.	.	-	-	.
CC(C)CC#Cc1ccc2c(c1)O[C@H](CN(C)Cc1ccccc1)[C@H](C)CN([C@@H](C)CO)S2(=O)=O	.	.	.	48	.
COc1ccc(Cc2nnc(Nc3ccccc3)s2)cc1Br	-	-	77	.	-
COc1ccc(S(=O)(=O)Nc2ccc3c(c2)CC(=O)N([C@H](C)CO)C[C@H](C)[C@H](CN(C)Cc2ccc(Oc4ccccc4)cc2)O3)cc1	.	.	-	-	.
CCCNC(=O)C[C@@H]1CC[C@@H]2[C@H](COc3ccc(NC(=O)c4ccc(C(F)(F)F)cc4)cc3C(=O)N2C)O1	.	.	-	-	.
C[C@H]1CN([C@@H](C)CO)C(=O)Cc2cc(NS(=O)(=O)c3cccs3)ccc2O[C@@H]1CN(C)S(=O)(=O)c1cccs1	.	.	-	-	.
SMILES	HIF activator	AI-2 QS modul	Statin myotox sup	PGC1a acetyl inh	Rce1 inh
C[C@H]1CN([C@@H](C)CO)C(=O)c2cc(C#CC(C)(C)O)cnc2O[C@@H]1CN(C)C(=O)c1ccccc1F	.	.	-	-	.
CNc1cc(-n2nc(C)cc2-c2ccccc2)ncn1	-	-	-	-	-
COCC(=O)N1CCCCN2[C@H](CO)[C@H](c3ccc(-c4ccc(F)cc4)cc3)[C@@H]2C1	.	.	.	-	.
Cn1ncc(Cl)c1C(=O)Nc1cccnc1	-	-	101	-	-
CC(C)Cc1nc(N2CCN(C(=O)c3ccco3)CC2)c(C#N)c2c1CCCC2	-	-	-	-	-
O=S(=O)(c1ccc(F)cc1)N1CC[C@@H]2[C@H](CO)Nc3ccc(C#CC4CCCCC4)cc3[C@@H]21	.	.	.	-	.
COc1ccc(CC(=O)N2CCN(C(=O)Cc3ccc(OC)cc3)CC2)cc1	365	-	-	-	-
Cc1ccc(NC(=O)C2C(c3ccccc3)C2(Cl)Cl)c(C)c1 (configuration not stated)	-	-	-	71	-
C[C@@H]1CN([C@@H](C)CO)C(=O)c2cccc(NC(=O)NC3CCCCC3)c2O[C@@H]1CN(C)S(=O)(=O)c1ccc(F)cc1	.	.	-	-	.
CC(C)CNC(=O)Nc1ccc(F)c(Cl)c1	-	-	.	.	+
CCOc1ccc(C2C(C(=O)OC)=CN(C(C)c3ccccc3)C=C2C(=O)OC)cc1 (configuration not stated)	-	-	-	.	+
Cc1ccc2nc(-c3ccccc3Cl)cc(C(=O)Nc3cc(C)on3)c2c1	-	-	109.5	-	-
Oc1ccc(/C=N/Nc2nc(-c3ccc(Cl)cc3)cc(C(F)(F)F)n2)cc1	-	-	-	64	-
COc1ccc(S(=O)(=O)Nc2ccc3c(c2)C(=O)N([C@@H](C)CO)C[C@@H](C)[C@H](CN(C)C(=O)Nc2c(C)noc2C)OCCCC[C@H](C)O3)cc1	.	.	89	-	.
CCOC(=O)CNc1c(-c2ccc(O)cc2)nc2ccc(Cl)cn12	-	-	-	-	-
O=C(Oc1ccc2c(=O)c(Oc3ccc4ccccc4c3)coc2c1)c1cncc(Br)c1	-	-83	.	-	-
CC(=O)NC(=S)NNC(=O)C(c1ccccc1)c1ccccc1	-	-87	.	.	-
O=C(NCc1ccccc1)C1CC(=O)N(C2CCCCCC2)C1 (configuration not stated)	-	-	-	-	-
COc1cccc(CN2CCNC(=O)C2CC(=O)NCCN2CCCCC2=O)c1 (configuration not stated)	-	-	86	-	-
C[C@H]1CN([C@@H](C)CO)S(=O)(=O)c2ccc(C#CC3CC3)cc2O[C@H]1CN(C)C(=O)Nc1cc(F)ccc1F	.	.	90	-	.
C[C@@H]1CN([C@@H](C)CO)C(=O)Cc2cc(NS(=O)(=O)c3ccc(F)cc3)ccc2O[C@H]1CN(C)Cc1ccc(Oc2ccccc2)cc1	.	.	99	-	.
CO[C@H]1CN(C)C(=O)c2cc(NS(=O)(=O)CC(F)(F)F)ccc2OC[C@@H](C)N(Cc2cccnc2)C[C@@H]1C	.	.	-	-	.
CC(=O)NC(c1ccc(Cl)cc1)c1ccc2cccnc2c1O (configuration not stated)	.	.	-	-	.
C[C@@H]1CN([C@H](C)CO)C(=O)c2cc(NS(C)(=O)=O)ccc2O[C@@H]1CN(C)S(=O)(=O)c1cn(C)cn1	.	.	-	-	.
C/C(=N\OC(=O)NC(C)C)c1sc(-c2ccccc2)nc1C	-	-	.	-	-
O=C1OCc2cc(NC(=O)C34CC5CC(CC(C5)C3)C4)ccc21	828	-	.	.	-
Cc1ccc(S(=O)(=O)N[C@@H]2CC[C@@H](CCn3cc(C4CCCC4)nn3)O[C@H]2CO)cc1	.	.	.	-	.
COc1ccccc1-n1c(C)cc(SC)c(C(C)=O)c1=S	-	-	98	-	-
